Drawing on PMC7862700, “An all-to-all approach to the identification of sequence-specific readers for epigenetic DNA modifications on cytosine”, this text covers binding signal for 1 sequence.

What all share (test): DAPPL (digital affinity profiling via proximity ligation, sequencing); 10 mM Tris-HCl pH 7.5, 50 mM NaCl, 1 mM DTT, 4% glycerol, room temperature, 30 min; GST-TFs on glutathione beads, 16-mer random dsDNA library, 0.1% formaldehyde crosslink after washing; high values mean tight binding
What all share (details): protein: recombinant; tags: N-terminal GST; dsDNA, one strand shown

Test [1] deals with T1, FLI1 (Homo sapiens, UniProt Q01543 1-452).
T1 sequence: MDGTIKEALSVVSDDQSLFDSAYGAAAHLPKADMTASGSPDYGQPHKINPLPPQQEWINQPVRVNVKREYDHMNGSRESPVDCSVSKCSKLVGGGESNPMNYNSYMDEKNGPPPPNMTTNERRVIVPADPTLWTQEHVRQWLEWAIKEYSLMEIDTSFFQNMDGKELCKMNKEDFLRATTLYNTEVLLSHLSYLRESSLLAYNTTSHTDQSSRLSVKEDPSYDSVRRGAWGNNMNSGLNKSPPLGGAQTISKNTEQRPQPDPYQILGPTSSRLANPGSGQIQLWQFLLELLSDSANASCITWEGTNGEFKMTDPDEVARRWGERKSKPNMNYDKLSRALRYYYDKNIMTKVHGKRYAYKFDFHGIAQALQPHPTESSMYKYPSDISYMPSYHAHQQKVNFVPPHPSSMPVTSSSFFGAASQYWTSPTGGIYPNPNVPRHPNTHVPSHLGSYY
In short, it runs like this: (§1)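 Human transcription factors were made in yeast as GST fusions, captured on glutathione beads and barcoded with DNA. With a tag-only sample included, the pool was incubated with 200 nmole of a random double-stranded 16-mer DNA library in Tris/NaCl/DTT/glycerol buffer at room temperature for 30 min, then crosslinked with 0.1% formaldehyde after washing, ligated by proximity, amplified and sequenced. For binding signal, each hexamer's read frequency for a factor is divided by its frequency for the tag-only sample.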

The target of test [2] is T2, ELK1 (Homo sapiens, UniProt P19419 1-428).
T2 sequence: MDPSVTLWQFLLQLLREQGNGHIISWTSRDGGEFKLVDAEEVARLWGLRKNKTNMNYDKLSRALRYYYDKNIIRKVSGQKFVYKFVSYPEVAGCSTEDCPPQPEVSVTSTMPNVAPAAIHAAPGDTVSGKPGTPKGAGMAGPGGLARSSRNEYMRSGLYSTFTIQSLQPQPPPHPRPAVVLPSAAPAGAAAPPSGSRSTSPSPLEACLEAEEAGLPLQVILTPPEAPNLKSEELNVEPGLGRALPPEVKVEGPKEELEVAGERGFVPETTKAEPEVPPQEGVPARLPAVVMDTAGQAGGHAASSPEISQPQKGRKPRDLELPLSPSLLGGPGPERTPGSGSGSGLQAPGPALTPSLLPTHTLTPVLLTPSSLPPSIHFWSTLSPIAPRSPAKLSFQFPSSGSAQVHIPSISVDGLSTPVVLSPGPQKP
A digest of the protocol:
as §1

Test [3] concerns the target T3, GABPA (Homo sapiens, UniProt Q06546 1-454).
T3 sequence: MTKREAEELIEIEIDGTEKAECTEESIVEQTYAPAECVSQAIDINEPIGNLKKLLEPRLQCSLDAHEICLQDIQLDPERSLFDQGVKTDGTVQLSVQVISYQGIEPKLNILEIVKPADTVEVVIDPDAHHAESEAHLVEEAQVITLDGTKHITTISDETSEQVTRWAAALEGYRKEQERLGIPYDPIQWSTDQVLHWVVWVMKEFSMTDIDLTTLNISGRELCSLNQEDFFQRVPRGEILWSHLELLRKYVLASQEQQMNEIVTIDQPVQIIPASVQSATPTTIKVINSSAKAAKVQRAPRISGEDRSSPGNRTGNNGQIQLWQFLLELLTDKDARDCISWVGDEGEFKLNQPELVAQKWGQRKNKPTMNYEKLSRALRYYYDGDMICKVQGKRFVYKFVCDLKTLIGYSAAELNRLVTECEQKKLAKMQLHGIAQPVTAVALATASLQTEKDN
In short, it runs like this:
as §1

The target in test [4] is T4, ERG (Homo sapiens, UniProt P11308 1-479).
T4 sequence: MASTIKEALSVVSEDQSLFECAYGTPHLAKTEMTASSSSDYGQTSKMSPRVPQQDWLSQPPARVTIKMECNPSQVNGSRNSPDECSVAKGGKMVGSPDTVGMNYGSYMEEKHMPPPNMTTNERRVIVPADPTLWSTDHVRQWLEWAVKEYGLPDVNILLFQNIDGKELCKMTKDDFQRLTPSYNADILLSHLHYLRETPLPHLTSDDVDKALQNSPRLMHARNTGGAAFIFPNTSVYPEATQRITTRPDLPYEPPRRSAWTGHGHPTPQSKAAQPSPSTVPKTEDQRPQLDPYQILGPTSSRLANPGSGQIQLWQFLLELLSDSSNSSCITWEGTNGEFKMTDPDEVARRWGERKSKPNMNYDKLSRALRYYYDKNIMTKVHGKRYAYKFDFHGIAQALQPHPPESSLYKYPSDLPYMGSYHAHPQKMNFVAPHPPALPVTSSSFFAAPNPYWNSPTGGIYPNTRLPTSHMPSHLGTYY
In short, it runs like this: as §1

Test [5] concerns the target ELF1 (Homo sapiens, UniProt P32519 1-619). A digest of the protocol:
as §1

The target of test [6] is T5, ELK3 (Homo sapiens, UniProt P41970 1-407).
T5 sequence: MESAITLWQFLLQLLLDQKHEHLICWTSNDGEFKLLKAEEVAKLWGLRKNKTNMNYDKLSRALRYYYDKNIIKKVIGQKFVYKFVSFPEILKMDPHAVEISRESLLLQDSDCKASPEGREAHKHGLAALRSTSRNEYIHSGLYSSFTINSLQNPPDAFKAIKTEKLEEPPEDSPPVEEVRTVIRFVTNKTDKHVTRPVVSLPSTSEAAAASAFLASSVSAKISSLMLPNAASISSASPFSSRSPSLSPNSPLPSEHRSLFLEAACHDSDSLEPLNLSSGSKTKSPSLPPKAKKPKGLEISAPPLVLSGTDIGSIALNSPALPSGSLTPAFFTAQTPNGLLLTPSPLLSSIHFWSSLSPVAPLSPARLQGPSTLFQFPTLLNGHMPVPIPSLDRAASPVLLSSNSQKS
In short, it runs like this:
as §1

In test [7] the target is ELF4 (Homo sapiens, UniProt Q99607 1-663). In short, it runs like this:
as §1

Test [8] deals with T6, ELK4 (Homo sapiens, UniProt P28324-2 1-405).
T6 sequence: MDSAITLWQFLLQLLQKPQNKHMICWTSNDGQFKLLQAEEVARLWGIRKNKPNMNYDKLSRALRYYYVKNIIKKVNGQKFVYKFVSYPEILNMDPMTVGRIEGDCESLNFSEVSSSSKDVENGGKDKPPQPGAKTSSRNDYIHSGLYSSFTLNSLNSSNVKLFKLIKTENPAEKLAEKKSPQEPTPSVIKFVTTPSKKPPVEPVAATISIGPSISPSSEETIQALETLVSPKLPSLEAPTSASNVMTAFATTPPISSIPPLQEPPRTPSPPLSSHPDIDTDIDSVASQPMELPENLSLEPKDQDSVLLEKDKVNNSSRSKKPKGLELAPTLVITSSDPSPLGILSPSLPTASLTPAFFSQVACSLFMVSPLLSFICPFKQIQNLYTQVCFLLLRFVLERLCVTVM
In short, it runs like this:
as §1

The target in test [9] is T7, ETV2 (Homo sapiens, UniProt O00321 1-342).
T7 sequence: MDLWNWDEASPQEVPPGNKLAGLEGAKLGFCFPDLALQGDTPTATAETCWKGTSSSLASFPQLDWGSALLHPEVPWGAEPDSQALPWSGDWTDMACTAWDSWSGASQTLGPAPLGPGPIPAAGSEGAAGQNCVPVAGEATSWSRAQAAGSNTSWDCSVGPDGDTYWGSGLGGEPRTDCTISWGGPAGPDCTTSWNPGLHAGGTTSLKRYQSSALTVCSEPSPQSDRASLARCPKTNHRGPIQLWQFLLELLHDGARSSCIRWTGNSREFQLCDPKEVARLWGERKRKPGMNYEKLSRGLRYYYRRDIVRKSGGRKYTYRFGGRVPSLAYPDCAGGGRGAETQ
In short, it runs like this: as §1

The target of test [10] is T8, ETV3L (Homo sapiens, UniProt Q6ZN32 1-361).
T8 sequence: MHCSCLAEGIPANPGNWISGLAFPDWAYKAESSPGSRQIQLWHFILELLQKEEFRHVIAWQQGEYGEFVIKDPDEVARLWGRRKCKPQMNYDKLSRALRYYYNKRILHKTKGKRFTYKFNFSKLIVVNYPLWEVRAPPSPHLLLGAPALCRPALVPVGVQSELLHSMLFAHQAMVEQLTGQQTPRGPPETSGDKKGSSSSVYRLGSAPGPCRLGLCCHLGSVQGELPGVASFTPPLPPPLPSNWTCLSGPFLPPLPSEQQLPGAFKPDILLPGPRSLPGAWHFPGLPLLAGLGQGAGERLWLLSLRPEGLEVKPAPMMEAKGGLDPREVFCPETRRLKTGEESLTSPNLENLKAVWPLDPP
A digest of the protocol: as §1

In test [11] the target is T9, ETV7 (Homo sapiens, UniProt Q9Y603 1-341).
T9 sequence: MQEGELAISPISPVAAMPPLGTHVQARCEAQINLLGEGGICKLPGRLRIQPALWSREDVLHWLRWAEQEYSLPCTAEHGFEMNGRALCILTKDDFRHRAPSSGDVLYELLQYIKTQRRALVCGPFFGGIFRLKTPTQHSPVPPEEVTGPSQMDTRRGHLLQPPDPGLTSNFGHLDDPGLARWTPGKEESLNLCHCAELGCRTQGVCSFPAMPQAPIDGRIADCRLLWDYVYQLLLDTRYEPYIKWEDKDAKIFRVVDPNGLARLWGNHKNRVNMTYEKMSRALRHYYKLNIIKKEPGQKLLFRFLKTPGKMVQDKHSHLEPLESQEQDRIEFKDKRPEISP
In short, it runs like this: as §1

The target of test [12] is T10, ETV3 (Homo sapiens, UniProt P41162-2 1-143).
T10 sequence: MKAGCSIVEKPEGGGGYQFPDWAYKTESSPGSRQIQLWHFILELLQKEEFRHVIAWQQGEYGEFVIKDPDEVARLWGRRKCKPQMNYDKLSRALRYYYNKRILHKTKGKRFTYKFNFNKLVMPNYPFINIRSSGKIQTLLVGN
A digest of the protocol:
as §1

The target in test [13] is ETV6 (Homo sapiens, UniProt P41212 1-452). In short, it runs like this:
as §1

Sequence of ELF1 (P32519 whole entry): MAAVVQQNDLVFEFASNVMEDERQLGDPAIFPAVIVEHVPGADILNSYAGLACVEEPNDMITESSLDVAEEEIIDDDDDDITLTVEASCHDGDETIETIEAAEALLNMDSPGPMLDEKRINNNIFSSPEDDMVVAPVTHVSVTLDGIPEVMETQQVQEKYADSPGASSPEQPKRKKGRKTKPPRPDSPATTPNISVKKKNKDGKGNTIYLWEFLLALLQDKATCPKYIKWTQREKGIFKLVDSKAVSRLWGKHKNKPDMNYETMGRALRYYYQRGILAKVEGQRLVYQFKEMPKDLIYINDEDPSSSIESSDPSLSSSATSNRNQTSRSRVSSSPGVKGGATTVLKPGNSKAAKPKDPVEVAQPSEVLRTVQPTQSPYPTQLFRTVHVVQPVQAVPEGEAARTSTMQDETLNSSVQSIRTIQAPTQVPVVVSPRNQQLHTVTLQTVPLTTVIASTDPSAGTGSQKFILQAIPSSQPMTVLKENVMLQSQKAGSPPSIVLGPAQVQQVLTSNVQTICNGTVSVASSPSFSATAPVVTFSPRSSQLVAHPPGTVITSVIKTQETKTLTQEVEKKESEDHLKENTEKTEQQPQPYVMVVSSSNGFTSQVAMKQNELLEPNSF
Sequence of ETV6 (P41212 whole entry): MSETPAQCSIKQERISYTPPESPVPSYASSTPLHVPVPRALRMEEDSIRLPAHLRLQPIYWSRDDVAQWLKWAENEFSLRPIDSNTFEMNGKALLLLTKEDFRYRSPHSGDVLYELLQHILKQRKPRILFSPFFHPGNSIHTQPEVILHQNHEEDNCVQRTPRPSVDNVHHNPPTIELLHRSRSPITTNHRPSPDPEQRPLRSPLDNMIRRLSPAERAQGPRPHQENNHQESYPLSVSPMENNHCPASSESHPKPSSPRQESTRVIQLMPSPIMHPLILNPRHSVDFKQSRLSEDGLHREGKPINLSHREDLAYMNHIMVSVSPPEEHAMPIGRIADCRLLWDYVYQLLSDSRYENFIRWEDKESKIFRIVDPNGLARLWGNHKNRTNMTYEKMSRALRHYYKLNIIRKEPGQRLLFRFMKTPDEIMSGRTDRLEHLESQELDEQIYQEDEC
Sequence of ELF4 (Q99607 whole entry): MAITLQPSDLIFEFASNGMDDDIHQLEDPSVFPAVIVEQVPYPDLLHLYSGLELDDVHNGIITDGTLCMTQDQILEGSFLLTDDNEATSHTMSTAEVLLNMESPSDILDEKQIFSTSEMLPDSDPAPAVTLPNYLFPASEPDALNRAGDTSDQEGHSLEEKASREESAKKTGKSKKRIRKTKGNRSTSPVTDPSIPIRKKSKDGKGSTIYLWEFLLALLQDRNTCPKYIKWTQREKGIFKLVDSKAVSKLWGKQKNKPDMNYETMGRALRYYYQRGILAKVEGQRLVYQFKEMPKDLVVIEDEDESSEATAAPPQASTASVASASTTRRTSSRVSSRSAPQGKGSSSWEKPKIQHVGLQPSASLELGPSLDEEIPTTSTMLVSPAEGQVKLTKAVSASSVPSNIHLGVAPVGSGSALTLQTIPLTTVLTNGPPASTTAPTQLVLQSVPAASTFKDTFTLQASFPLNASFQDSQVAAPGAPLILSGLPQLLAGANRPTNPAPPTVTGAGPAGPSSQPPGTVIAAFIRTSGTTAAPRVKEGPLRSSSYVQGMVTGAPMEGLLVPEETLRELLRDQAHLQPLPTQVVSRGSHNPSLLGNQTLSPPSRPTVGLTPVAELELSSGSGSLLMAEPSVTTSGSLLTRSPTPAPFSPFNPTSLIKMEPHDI

As for CGCGGC, the binding signal in test [1] is 1.1 fold enrichment (6-mer frequency, TF over GST control); in test [2], 1.08 fold enrichment (6-mer frequency, TF over GST control); in test [3], 1.15 fold enrichment (6-mer frequency, TF over GST control); in [4], 1.05 fold enrichment (6-mer frequency, TF over GST control); in [5], 1.04 fold enrichment (6-mer frequency, TF over GST control); in [6], 1 fold enrichment (6-mer frequency, TF over GST control). For the same sequence, the binding signal is 1.15 fold enrichment (6-mer frequency, TF over GST control) in [7]; 1.12 fold enrichment (6-mer frequency, TF over GST control) in test [8]; 1.01 fold enrichment (6-mer frequency, TF over GST control) in test [9]; 1.01 fold enrichment (6-mer frequency, TF over GST control) in test [10]; 1.03 fold enrichment (6-mer frequency, TF over GST control) in test [11]; 1.04 fold enrichment (6-mer frequency, TF over GST control) in test [12]. In addition, the binding signal in test [13] is 1.15 fold enrichment (6-mer frequency, TF over GST control).
